Pf Dd2 inh = blocks growth of Plasmodium falciparum Dd2 parasites; actives 2.3% (n = 94,000); AID 1159554; P. falciparum Dd2 growth, SYBR Green, 72 h; hits give low values; activity change, % at 10 µM; in the data active = activity change below about -80%; inconclusive = no clear call, values can overlap the other calls
C diff HTS = C. difficile growth inhibition; Clostridium difficile clinical isolate growth, OD600, 24 h; hits give low values; AID 1259249; growth activity, negative = inhibition, % at 16 µg/mL (by protocol); actives 0.25% (n = 86,000);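 active = mean growth activity at or below -80% and every replicate also at or below -80%; inconclusive = mean at or below -80% but some replicate above -80%; inactive = mean growth activity above -80%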;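 also: 0% = DMSO wells and -100% = levofloxacin 16 µg/mL wells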
T cruzi growth-1 = T. cruzi proliferation inhibition | T. cruzi beta-gal in NIH3T3, GalScreen luminescence, 90 h | inhibition, % at 8.34 µM | actives 5.9% (n = 77,000) | AID 624255;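 active = mean inhibition above about 93%, with at least 55% of replicates each passing it, limit read from the data, passing the limit was not always enough; inconclusive = only one of those two conditions holds; inactive = neither condition holds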
T cruzi growth-2 = Trypanosoma cruzi proliferation inhibition. shares compounds with T cruzi growth-1. T. cruzi beta-gal in NIH3T3, GalScreen luminescence, 90 h. inhibition, % at 8.35 µM. actives 72% (n = 5,600);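 active = mean replicate inhibition above about 95% and at least 55% of replicates individually reaching it, limit read from the data; inconclusive = only one of the two criteria is met; inactive = neither criterion is met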
T cruzi growth-3 = blocks T. cruzi growth in NIH3T3 host cells; shares compounds with T cruzi growth-1; T. cruzi beta-gal in NIH3T3, GalScreen luminescence, 90 h; inhibition, % at 2.09 µM; actives 21% (n = 5,600);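 active = mean inhibition above about 95%, with at least 55% of replicates also reaching it, limit read from the data; inconclusive = meets just one of the two conditions; inactive = meets neither condition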;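 also: plate controls were neutral control median for no effect and positive control median for full effect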
3T3 cytotox = kills mouse NIH/3T3 fibroblasts; cytotoxicity (signal decrease), % at 8.35 µM; actives 14% (n = 5,600); shares compounds with T cruzi growth-1; AID 651742; NIH/3T3 viability, CellTiter-Glo ATP luminescence, 90 h;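 active = mean signal decrease across replicates above about 35% based on untreated-well scatter, with enough replicates individually passing, limit read from the data; inconclusive = no rule stated though some were filed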;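 also: 0% = median of neutral control wells and 100% = median of positive control wells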
NIH3T3 tox 2 = kills mouse NIH/3T3 fibroblasts; NIH/3T3 viability, CellTiter-Glo ATP luminescence, 90 h; actives 56% (n = 5,600); inhibition, % at 24.9 µM; shares compounds with T cruzi growth-1;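 active = mean loss of cell viability signal at or above a set limit, and enough replicates individually reaching it; inconclusive = meets only the mean limit or only the replicate share; inactive = meets neither condition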;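 also: 0% = median of neutral control wells and 100% = median of positive control wells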
* = called active by the depositor; ? = inconclusive; . = not tested or not shown. An excerpt weighted towards active compounds, which were near 6.7% of everything screened.

SMILES	Pf Dd2 inh	C diff HTS	T cruzi growth-1	T cruzi growth-2	T cruzi growth-3	3T3 cytotox	NIH3T3 tox 2
CO[C@H]1CN(C)C(=O)c2cc(NC(=O)NC(C)C)ccc2OC[C@H](C)N(Cc2ccccn2)C[C@H]1C	8.2	.	105.9*	73.4	4.9	12.5	14.1
O=C(NCC(F)(F)F)[C@@H]1[C@@H](CO)[C@@H]2Cn3c(ccc(-c4cccnc4)c3=O)[C@H]1N2Cc1ccccc1	.	0.7	59.3	.	.	.	.
CCCC#Cc1ccc2c(c1)O[C@@H](CN(C)C(=O)c1ccccc1F)[C@@H](C)CN([C@H](C)CO)S2(=O)=O	-76.7	10.6	65.6	.	.	.	.
C[C@@H]1CN([C@H](C)CO)S(=O)(=O)c2ccc(C#Cc3ccccc3)cc2O[C@H]1CN(C)S(=O)(=O)c1ccccc1F	-74.9	10.6	129.0*	97.9*	44.9	7.5	?
O=C(CN1CCOCC1)N1CCCCN2[C@H](CO)[C@H](c3ccc(-c4ccccc4)cc3)[C@H]2C1	15.0	-7.5	70.2	.	.	.	.
C[C@H](CO)N1C[C@H](C)[C@H](CN(C)S(=O)(=O)c2cccs2)OCCCC[C@H](C)Oc2ccc(NC(=O)Nc3ccc(F)cc3)cc2C1=O	-28.3	-8.5	91.7	.	.	.	.
C[C@H](CO)N1C[C@H](C)[C@@H](CN(C)C(=O)Cc2ccccn2)Oc2cc(C#Cc3ccccc3)ccc2S1(=O)=O	-73.3	-8.4	68.1	.	.	.	.
O=C(Nc1ccc2c(c1)[C@@H]1C[C@@H](CC(=O)N3CCOCC3)O[C@@H](CO)[C@@H]1O2)C1CCC1	-15.3	-1.4	18.1	.	.	.	.
CCCN(C)C[C@@H]1Oc2cc(C#Cc3ccc(F)cc3)ccc2S(=O)(=O)N([C@H](C)CO)C[C@@H]1C	-24.3	11.4	14.3	.	.	.	.
COCC(=O)N(C)C[C@H]1Oc2cc(C#CCC3CCCC3)ccc2S(=O)(=O)N([C@H](C)CO)C[C@H]1C	-21.0	2.0	.	.	.	.	.
OC[C@H]1CC[C@@H]2O[C@H](CCc3ccc(-c4ccc(F)cc4)cc3)[C@@H](n3cc(C4CC4)nn3)C[C@@H]2O1	-47.0	4.4	.	.	.	.	.
COc1ccc2c3c([nH]c2c1)[C@@H](CO)N(C(=O)Nc1ccc(F)cc1)CC31CCN(C(=O)Nc2ccc3c(c2)OCO3)CC1	-17.0	-6.9	.	.	.	.	.
C[C@@H]1CN([C@H](C)CO)S(=O)(=O)c2ccc(C#CC3CCCC3)cc2O[C@H]1CN(C)C(=O)Cc1ccccc1	?	-10.8	113.2*	106.1*	67.7	3.5	105.4*
CCC(=O)N[C@@H]1CC[C@H](CC(=O)NCc2ccccc2F)O[C@@H]1CO	-2.4	.	-2.5	.	.	.	.
COc1ccc(-c2ccccc2[C@@H]2[C@@H](CO)N(C(=O)C3CC3)[C@H]2C#N)cc1	10.7	2.7	.	.	.	.	.
C[C@H]1CN([C@@H](C)CO)C(=O)c2cccc(N(C)C)c2O[C@@H]1CN(C)C(=O)Nc1cccc2ccccc12	1.9	-15.0	16.2	.	.	.	.
COc1ccc(-c2cnc3c(c2)C(=O)N([C@@H](C)CO)C[C@@H](C)[C@H](CN(C)S(=O)(=O)c2ccc(OC)cc2)O3)cc1	-44.4	.	82.8	.	.	.	.
COc1ccc(-c2ccc3c(c2)[C@@H]2[C@@H](CCN2C(=O)c2ccc4c(c2)OCO4)[C@@H](CO)N3C)cc1	-55.9	-4.4	99.5*	105.2*	100.0*	22.4	19.0
C[C@@H]1CN([C@@H](C)CO)S(=O)(=O)c2ccc(C#Cc3ccccc3)cc2O[C@@H]1CN(C)S(=O)(=O)c1ccccc1F	-60.3	5.0	123.4*	104.9*	109.4*	33.8	47.0*
COc1ccccc1-c1ccc2c(c1)O[C@H](CN(C)C)[C@@H](C)CN([C@H](C)CO)S2(=O)=O	-11.2	-7.0	18.6	.	.	.	.
CN(C)C(=O)c1ccc(-c2ccc(C3[C@@H]4CN(S(=O)(=O)c5ccc(F)cc5)C[C@H]3N4)cc2)cc1 (stereo partly specified)	-20.9	-12.0	.	.	.	.	.
C[C@H]1CN([C@@H](C)CO)C(=O)c2cc(NC(=O)NC3CCCCC3)ccc2O[C@@H]1CN(C)Cc1ccc(Cl)c(Cl)c1	13.4	-8.9	49.7	.	.	.	.
COc1ccc(S(=O)(=O)Nc2ccc3c(c2)C(=O)N([C@H](C)CO)C[C@@H](C)[C@H](CN(C)S(=O)(=O)c2ccc(OC)cc2)OCCCC[C@@H](C)O3)cc1	-73.0	4.0	?	102.5*	62.5	18.2	12.3
CN1CCN(C(=O)C[C@@H]2CC[C@H]3[C@@H](COc4ccc(NC(=O)C5CC5)cc4C(=O)N3C)O2)CC1	6.7	0.9	29.4	.	.	.	.
COc1ccccc1CNC(=O)C[C@H]1C=C[C@H](NC(C)=O)[C@H](CO)O1	1.4	-2.0	9.2	.	.	.	.
SMILES	Pf Dd2 inh	C diff HTS	T cruzi growth-1	T cruzi growth-2	T cruzi growth-3	3T3 cytotox	NIH3T3 tox 2
C[C@@H]1CCCCO[C@@H](CN(C)CC2CC2)[C@@H](C)CN([C@H](C)CO)C(=O)c2cc(NC(=O)Nc3ccccc3)ccc2O1	-83.9*	10.4	96.7*	38.7	3.0	-1.6	7.1
C[C@H](CO)N1C[C@H](C)[C@H](CN(C)C(=O)Nc2ccc(F)cc2)Oc2cc(/C=C/c3ccccc3)ccc2S1(=O)=O	-78.5	8.7	122.4*	99.1*	105.1*	11.6	36.5*
O=C(C[C@@H]1C[C@H]2c3cc(NS(=O)(=O)c4ccccc4)ccc3O[C@H]2[C@@H](CO)O1)N1CCCCC1	-5.5	-3.9	100.9*	70.4	-8.9	-2.2	15.9
COc1ccccc1NC(=O)Nc1ccc2c(c1)OC[C@@H](C)N(Cc1ccccc1C(=O)O)C[C@@H](C)[C@H](OC)CN(C)C2=O	-1.1	.	-169.2	.	.	.	.
COc1ccccc1C#Cc1cnc2c(c1)C(=O)N([C@H](C)CO)C[C@@H](C)[C@H](CN(C)S(=O)(=O)c1cn(C)cn1)O2	0.3	2.3	.	.	.	.	.
C[C@@H]1CN([C@H](C)CO)S(=O)(=O)c2ccc(C#Cc3ccccc3)cc2O[C@H]1CN(C)S(C)(=O)=O	-68.5	-8.7	60.6	.	.	.	.
O=C(Nc1cccc(F)c1)N1CCCCN2[C@H](CO)[C@H](c3ccc(-c4ccncc4)cc3)[C@H]2C1	-65.5	-2.5	105.5*	112.4*	53.7	1.0	53.1*
COc1ccc2c3c([nH]c2c1)[C@H](CO)N(C(=O)Cc1ccccc1)CC31CN(C)C1	-7.6	2.0	.	.	.	.	.
C[C@@H]1CN([C@H](C)CO)S(=O)(=O)c2ccc(C#Cc3ccccc3)cc2O[C@@H]1CN(C)C(=O)Nc1ccc2c(c1)OCO2	-76.1	-1.4	130.2*	105.7*	106.6*	5.0	4.1
COc1cccc(NC(=O)N(C)C[C@H]2Oc3cc(C#Cc4ccc(F)cc4)ccc3S(=O)(=O)N([C@@H](C)CO)C[C@H]2C)c1	-48.8	5.7	116.4*	89.2	101.5*	3.6	25.9
O=C(Cc1ccccc1)N1CC[C@H]2[C@H](CO)Nc3ccc(C#Cc4cccc(F)c4)cc3[C@H]21	-59.5	3.2	.	.	.	.	.
